From PubChem BioAssay (EPA / NIEHS) come the findings set out here.

Usually AC50 stands for the midpoint of the concentration-response curve, whichever way the signal moves.

The source made the active and inactive calls. The calls were made as follows: active = hit-call score of the fitted dose curve at least 0.9, where 1 is the maximum; inactive = score below 0.9.

Sequence of Cytochrome P450 3A7 (Homo sapiens) (P24462 whole entry, looked up): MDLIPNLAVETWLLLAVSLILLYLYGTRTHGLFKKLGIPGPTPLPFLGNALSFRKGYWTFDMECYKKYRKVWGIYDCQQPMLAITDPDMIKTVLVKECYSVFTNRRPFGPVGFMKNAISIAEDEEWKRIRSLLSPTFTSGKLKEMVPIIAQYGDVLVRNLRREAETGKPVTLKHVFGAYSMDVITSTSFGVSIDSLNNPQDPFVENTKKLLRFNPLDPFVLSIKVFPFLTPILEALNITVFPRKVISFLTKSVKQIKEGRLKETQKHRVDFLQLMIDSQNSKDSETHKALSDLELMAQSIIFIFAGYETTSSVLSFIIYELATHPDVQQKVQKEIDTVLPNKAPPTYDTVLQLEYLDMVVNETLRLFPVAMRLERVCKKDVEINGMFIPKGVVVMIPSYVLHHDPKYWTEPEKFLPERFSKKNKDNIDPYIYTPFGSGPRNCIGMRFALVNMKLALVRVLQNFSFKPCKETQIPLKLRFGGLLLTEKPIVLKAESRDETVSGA

Read-out in the experiment: Cytochrome P450 3A7 (Homo sapiens) (UniProt P24462)
Put plainly: LTEA_HepaRG_CYP3A7: Life Technologies and Expression Analysis (LTEA) Assay for CYP3A7 using HepaRG (AID 2283492). The settings on record: mRNA level, 48 h; actives raise or lower the signal. The method, then:
LTEA_HepaRG is a cell based, multiplexed-readout assay that uses HepaRG, a human liver cell line, with measurements taken at 48 hours after chemical dosing on a 96-well plate.LTEA_HepaRG_CYP3A7 is one of 102 assay component(s) measured in the LTEA HepaRG cell culture assay. It is a marker of NR mediated metabolism/Undifferentiated hepatocyte.Data from the assay component LTEA_HepaRG_CYP3A7 was analyzed into 1 endpoint. This assay endpoint, LTEA_HepaRG_CYP3A7, was analyzed with bidirectional fitting relative to DMSO as the negative control and baseline of activity. Using a type of inducible reporter, measures of mRNA induction for gain or loss-of-signal activity can be used to understand regulation of transcription factor activity. To generalize the intended target to other relatable targets, this assay endpoint is annotated to the cyp intended target family, where the subfamily is xenobiotic metabolism.
A total of 1060 chemcials from the ToxCast library were tested in eight-point concentration-response experiments. Cell culture and cytotoxicity assays were conducted at Thermo Fisher Scientific's Custom Services facility (Madison, WI). A single lot of human HepaRG cells (Thermo Fisher Scientific, Frederick, MD) was used for the cell culture experiments. 96-well format collagen type I coated plates of human HepaRG cells were prepared using established methods. Briefly, cryopreserved HepaRG cells were thawed, plated at a density of approximately 100,000 cells/well in HepaRG Thaw, Plate, and General Purpose media (HPRG770, Thermo Fisher Scientific), and incubated for 48 hours. 0.5% DMSO was selected as vehicle control to balance the requisite need of DMSO in HepaRG cultures to maintain differentiation (for example, baseline metabolism, proportions of hepatocytes vs. cholangiocytes), while enabling further hepatic receptor pathway activation (for example, PXR and CAR) in response to chemical exposure. 48 hours after plating, the culture medium was replaced with HepaRG Serum-Free Incudtion Media. Cells were exposed to each test chemical in duplicate and maintained in CO2 incubators for another 48 hours. Chemical plates were thawed to room temperature and 200x concentrations of treatment groups were prepared. 8-point conentration-reponse curves were made with the highest exposure at 100 uM, followed by half-log dilutions, all in 0.5% DMSO. Each test plate contained variouse controls, induction positive controls (1mM phenobarbital), cytotoxicity positive controls ([…] aflatoxin B1), vehicle controls (0.5% DMSO), and total lysis controls (0.5% DMSO). Cell morphology images were taken using an Essen IncuCyte FLR automated microscope, with six 96-well plates imaged in about 24 minutes. Images were captured and exported and JPEG files. Spent culture media was transfered to black-well plates for the LDH assay, and remaining media was sorted at -80 C for later use. Cells were treated with RLT buffer and frozen until shipped for gene expression analysis. Total RNA was isolated from the cell suspension in 75 uL of Buffer RLT (Qiagen, Germantown, MD 20874) by Quintiles/Expression Analysis (Durham, NC) using a custom isolation procedure. Total RNA from each plate well was transferred to a preamplification plate. Fluidigm's 96.96 Dynamic ArrayTM (Fluidigm, Amsterdam, the Netherlands) technology was used for gene expression analyses by quantitative reverse transcription polymerase chain reaction (qRT-PCR, performed by Quintiles/Expression Analysis, Durham, NC)89. Standard TaqManTM Assays (Applied Biosystems/ThermoFisher Scientific, Foster City, CA) were used to assess the expression of 93 genes selected based on their selectivity and sensitivity to important hepatic receptors known to be modulated by environmental chemicals; importance in human hepatocyte functionality; and hepatotoxicity. […]
`Cc1nn(-c2cc(NS(C)(=O)=O)c(Cl)cc2Cl)c(=O)n1C(F)F`: the half-maximal activity concentration (AC50) was 7.34 µM (active).

With `CCOP(=O)(OCC)Oc1cc(C)nc(C(C)C)n1`, the compound was classed as inactive.

For the compound `CC1(C(=O)Nc2ccc(O)c(Cl)c2Cl)CCCCC1`, the compound was classed as inactive.

As for `C[Si](Cn1cncn1)(c1ccc(F)cc1)c1ccc(F)cc1`, the AC50 was 81.9 µM (active).

`Cc1cc(C2CC2)nc(Nc2ccccc2)n1`: the outcome was inactive.

Take `COc1cccc(C(=O)NN(C(=O)c2cc(C)cc(C)c2)C(C)(C)C)c1C`: the half-maximal activity concentration (AC50) is 5.42 µM (active).

Turning to `C#CCC1=C(C)C(OC(=O)C2C(C=C(C)C)C2(C)C)CC1=O` (stereo not given), the compound was called inactive.

Take `CCCCOC(=O)c1ccccc1C(=O)O`: the AC50 was 12.7 µM (active).

Take `CC[C@H](C)[C@H]1O[C@]2(C=C[C@@H]1C)C[C@@H]1C[C@@H](C/C=C(\C)[C@@H](O[C@H]3C[C@H](OC)[C@@H](O[C@H]4C[C@H](OC)[C@@H](NC)[C@H](C)O4)[C@H](C)O3)[C@@H](C)/C=C/C=C3\CO[C@@H]4[C@H](O)C(C)=C[C@@H](C(=O)O1)[C@]34O)O2`: the half-maximal activity concentration (AC50) was 19.9 µM (active).

Take `C#CC(C)(C)NC(=O)c1cc(Cl)cc(Cl)c1`: the AC50 was 4.98 µM (active).

For the compound `O=c1ccc(=O)[nH][nH]1`, the call was inactive.

Take `CCC(CC)Nc1c([N+](=O)[O-])cc(C)c(C)c1[N+](=O)[O-]`: the concentration at half-maximal activity (AC50) was 16.7 µM (active).

Take `CCOP(=S)(OCC)Oc1ccc([N+](=O)[O-])cc1`: the AC50 was 6.02 µM (active).

Take `COP(=O)(NC(C)=O)SC` (stereo not given): the call was inactive.

As for `CN1COCN(Cc2cnc(Cl)s2)C1=N[N+](=O)[O-]`, the outcome was inactive.

Turning to `O=C(O)c1cc(Oc2ccc(C(F)(F)F)cc2Cl)ccc1[N+](=O)[O-]`, the AC50 was 50 µM (active).

In the case of `CCC(=NOC/C=C/Cl)C1=C(O)CC(C2CCOCC2)CC1=O` (stereo not given), the compound was classed as inactive.

Regarding `CCCCSP(=O)(SCCCC)SCCCC`, the compound was classed as inactive.

In the case of `CCOP(=S)(OCC)OC(Cl)C(Cl)(Cl)Cl` (stereo not given), the call was inactive.

With `N#CSCSC#N`, the AC50 is 59.5 µM (active).

Take `CCOP(=S)(OCC)SCCSCC`: the compound was classed as inactive.

Take `C[N+]1(C)CCCCC1`: the compound was called inactive.

Consider `CNc1cnn(-c2cccc(C(F)(F)F)c2)c(=O)c1Cl`, for which the outcome was inactive.

As to `CNC(=O)Oc1cccc2c1OC(C)(C)O2`, the compound was classed as inactive.

Regarding `COP(=O)(OC)OC(Br)C(Cl)(Cl)Br` (stereo not given), the outcome was inactive.

Take `CC(C)=CC1C(C(=O)OCN2C(=O)C3=C(CCCC3)C2=O)C1(C)C` (stereo not given): the compound was classed as inactive.

For `CCC(=O)Nc1ccc(Cl)c(Cl)c1`, the compound was called inactive.

For `CCc1cnc(C2=NC(C)(C(C)C)C(=O)N2)c(C(=O)O)c1` (stereo not given), the result was inactive.

In the case of `Nc1nc(N)nc(NC2CC2)n1`, the compound was classed as inactive.

On to `COc1cc(OC)nc(Sc2cccc(Cl)c2C(=O)O)n1`, for which the outcome was inactive.

As for `CCOP(=S)(Oc1cnc(C(C)(C)C)nc1)OC(C)C` (stereo not given), the compound was called inactive.

Regarding `CC(C)N(C(=O)SCC(Cl)=C(Cl)Cl)C(C)C`, the compound was called inactive.

Turning to `CCOP(=S)(OCC)Oc1cc(C)nc(C(C)C)n1`, the compound was classed as inactive.

Regarding `CN(C)C(=O)Nc1cccc(C(F)(F)F)c1`, the concentration at half-maximal activity (AC50) is 7.66 µM (active).

As to `CNC(=O)ON=C(SC)C(=O)N(C)C`, the call was inactive.

With `CCOP(=O)(SC(C)CC)N1CCSC1=O` (stereo not given), the call was inactive.

On to `CON=C(C(=O)OC)c1ccccc1CON=C(C)c1cccc(C(F)(F)F)c1`, for which the AC50 is 19.5 µM (active).

On to `CCCSP(=O)(OCC)SCCC`, for which the compound was called inactive.

In the case of `CNC(=O)ON=C(C)SC`, the outcome was inactive.

Take `CN(C)NC(=O)CCC(=O)O`: the outcome was inactive.
